Data taken from PubChem BioAssay (NCI).
The panel holds about 83,000 compounds, 20% with a hit somewhere; the sample as a whole holds those more often.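 Plates (96-well) were seeded with cells, treated with compound at one concentration, and incubated for 48 hours before percent growth was determined.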 The source made the active and inactive calls. How the source made its calls: active means growth percent below 10; inactive means the rest.

How the values were obtained:
Test in all cases: NCI-60 one-dose screen, 48 h (100 = growth as untreated, 0 = no growth, -100 = all killed)
Conditions in all cases: 10 µM
SR leukemia = test system: SR leukemia
RPMI-8226 leukemia = test system: RPMI-8226 leukemia
OVCAR-8 ovarian = test system: OVCAR-8 ovarian
OVCAR-5 ovarian = test system: OVCAR-5 ovarian
OVCAR-4 ovarian = test system: OVCAR-4 ovarian
IGROV1 ovarian = test system: IGROV1 ovarian
OVCAR-3 ovarian = test system: OVCAR-3 ovarian
HS 578T breast = test system: HS 578T breast
NCI/ADR-RES ovarian = test system: NCI/ADR-RES ovarian
T-47D breast = test system: T-47D breast
MDA-MB-435 melanoma = test system: MDA-MB-435 melanoma
SW-620 colon = test system: SW-620 colon
MCF7 breast = test system: MCF7 breast
HCT-116 colon = test system: HCT-116 colon
HCC-2998 colon = test system: HCC-2998 colon
KM12 colon = test system: KM12 colon
BT-549 breast = test system: BT-549 breast
SK-OV-3 ovarian = test system: SK-OV-3 ovarian

Measured: growth

Cc1ccc(-n2nnnc2N)c(C)c1
inactive: SR leukemia 112% | RPMI-8226 leukemia 109% | OVCAR-8 ovarian 108% | OVCAR-5 ovarian 107% | OVCAR-4 ovarian 99% | IGROV1 ovarian 123% | OVCAR-3 ovarian 113% | HS 578T breast 99% | NCI/ADR-RES ovarian 105% | T-47D breast 112% | MDA-MB-435 melanoma 102% | SW-620 colon 96% | MCF7 breast 95.9% | HCT-116 colon 98.7% | HCC-2998 colon 95% | KM12 colon 108%

Cc1ccc(N=Nc2ccccc2)cc1
inactive: SR leukemia 90.3% | RPMI-8226 leukemia 100% | OVCAR-8 ovarian 106% | OVCAR-5 ovarian 99.7% | OVCAR-4 ovarian 108% | IGROV1 ovarian 102% | OVCAR-3 ovarian 105% | HS 578T breast 103% | NCI/ADR-RES ovarian 102% | T-47D breast 88.2% | BT-549 breast 90% | MDA-MB-435 melanoma 101% | SW-620 colon 102% | MCF7 breast 98.3% | HCT-116 colon 78.4% | HCC-2998 colon 103% | KM12 colon 93.8%

C[C@@H](O)[C@H]1C(=O)N2C(C(=O)O)=C(SC3CN[C@H](C(=O)N(C)C)C3)[C@H](C)[C@H]12 (stereo not given in full)
inactive: SR leukemia 123% | RPMI-8226 leukemia 96.5% | OVCAR-8 ovarian 107% | OVCAR-5 ovarian 100% | OVCAR-4 ovarian 114% | IGROV1 ovarian 101% | OVCAR-3 ovarian 116% | HS 578T breast 102% | NCI/ADR-RES ovarian 101% | T-47D breast 98.2% | BT-549 breast 105% | MDA-MB-435 melanoma 101% | SW-620 colon 99.4% | MCF7 breast 101% | HCT-116 colon 104% | HCC-2998 colon 106% | KM12 colon 108%

O=C(CCCCC(=O)Oc1c(Cl)cc(Cl)cc1[N+](=O)[O-])Oc1c(Cl)cc(Cl)cc1[N+](=O)[O-]
inactive: SR leukemia 85.4% | RPMI-8226 leukemia 92.9% | OVCAR-8 ovarian 106% | OVCAR-5 ovarian 109% | OVCAR-4 ovarian 104% | IGROV1 ovarian 101% | OVCAR-3 ovarian 105% | HS 578T breast 105% | NCI/ADR-RES ovarian 102% | T-47D breast 102% | MDA-MB-435 melanoma 103% | SW-620 colon 112% | MCF7 breast 86.3% | HCT-116 colon 101% | HCC-2998 colon 103% | KM12 colon 99.7%

COc1ccc(C2=Cn3c(CCC(=O)c4nc5ccccc5[nH]4)nnc3SC2)cc1
inactive: SR leukemia 18.9% | RPMI-8226 leukemia 61.7% | OVCAR-8 ovarian 120% | OVCAR-5 ovarian 116% | SK-OV-3 ovarian 120% | IGROV1 ovarian 91.6% | OVCAR-3 ovarian 113% | HS 578T breast 92.8% | NCI/ADR-RES ovarian 105% | T-47D breast 81% | BT-549 breast 104% | MDA-MB-435 melanoma 90.3% | SW-620 colon 129% | MCF7 breast 84.6% | HCT-116 colon 71.4% | HCC-2998 colon 127% | KM12 colon 98.6%

Cc1ccc(C(C)C)c(O)c1NC(=O)OC(C)C
inactive: SR leukemia 115% | RPMI-8226 leukemia 102% | OVCAR-8 ovarian 95.7% | SK-OV-3 ovarian 106% | OVCAR-3 ovarian 104% | HS 578T breast 95.8% | BT-549 breast 96.1% | MDA-MB-435 melanoma 106% | SW-620 colon 103% | MCF7 breast 92.7% | HCT-116 colon 91.9% | HCC-2998 colon 89.5% | KM12 colon 100%

CC(=O)OC1CC2C(C)(C)CCC[C@]2(C)C2=C1C(O)=C(C(C)C)C(=O)C2=O (stereo not given in full)
active: SR leukemia 2.66% | RPMI-8226 leukemia 4.43% | OVCAR-5 ovarian -39.3% | OVCAR-3 ovarian -54% | NCI/ADR-RES ovarian 3.62% | T-47D breast 0.0935% | BT-549 breast -21.9% | MDA-MB-435 melanoma -37.9% | SW-620 colon -51% | HCT-116 colon -8.31% | HCC-2998 colon -76.1% | KM12 colon -77.7%
inactive: OVCAR-8 ovarian 13.4% | SK-OV-3 ovarian 19.3% | HS 578T breast 28.9%

COc1cc2c(cc1NC(=O)C(F)(F)F)-c1ccc(NC(=O)C(F)(F)F)cc1C2
inactive: SR leukemia 107% | RPMI-8226 leukemia 103% | OVCAR-8 ovarian 96.8% | OVCAR-5 ovarian 99% | SK-OV-3 ovarian 54.7% | IGROV1 ovarian 103% | OVCAR-3 ovarian 108% | HS 578T breast 77.8% | NCI/ADR-RES ovarian 93.3% | T-47D breast 83.8% | BT-549 breast 98.7% | MDA-MB-435 melanoma 99.6% | SW-620 colon 98.1% | MCF7 breast 94.2% | HCT-116 colon 97.1% | HCC-2998 colon 105% | KM12 colon 97.3%

Cc1cc(O)ccc1C1=NN(c2ccc(S(C)(=O)=O)cc2)C(=O)CC1
active: MDA-MB-435 melanoma -8.25%
inactive: SR leukemia 12.3% | OVCAR-8 ovarian 92.3% | OVCAR-5 ovarian 98.1% | OVCAR-4 ovarian 98% | SK-OV-3 ovarian 85% | IGROV1 ovarian 43.5% | OVCAR-3 ovarian 65.1% | HS 578T breast 86.9% | NCI/ADR-RES ovarian 40.6% | T-47D breast 84.8% | BT-549 breast 58.2% | SW-620 colon 46.6% | MCF7 breast 82.8% | HCT-116 colon 52.4% | HCC-2998 colon 78.6% | KM12 colon 47.6%

O=C(CCn1cnc2c(cc(-c3ccccc3)n2-c2ccccc2)c1=O)Nc1ccc(F)cc1
inactive: SR leukemia 72.3% | RPMI-8226 leukemia 79.3% | OVCAR-8 ovarian 54% | OVCAR-5 ovarian 85.8% | SK-OV-3 ovarian 64.6% | IGROV1 ovarian 81.3% | OVCAR-3 ovarian 76.7% | HS 578T breast 63.1% | T-47D breast 68.2% | BT-549 breast 57.8% | MDA-MB-435 melanoma 85.2% | SW-620 colon 95.9% | MCF7 breast 74.7% | HCT-116 colon 62.5% | HCC-2998 colon 86.2% | KM12 colon 73.8%

CSc1ccc(-c2cc(-c3ccc(NC(=O)CCCN4CCCC4)cc3)nc(-c3ccc(NC(=O)CCCN4CCCC4)cc3)c2)cc1
active: MCF7 breast -86.4%
inactive: SR leukemia 32.2% | RPMI-8226 leukemia 73.2% | OVCAR-8 ovarian 76.4% | OVCAR-5 ovarian 72.3% | OVCAR-4 ovarian 67.3% | OVCAR-3 ovarian 63.4% | HS 578T breast 55% | NCI/ADR-RES ovarian 95.5% | T-47D breast 102% | BT-549 breast 77.6% | MDA-MB-435 melanoma 79.7% | SW-620 colon 67.6% | HCT-116 colon 80.4% | HCC-2998 colon 86.3% | KM12 colon 24.6%

Cc1ccc(NCCNCC(C)(C)O)c2c(=O)c3ccc(Cl)cc3sc12
inactive: OVCAR-8 ovarian 32.2% | OVCAR-5 ovarian 59.9% | OVCAR-4 ovarian 62.5% | HS 578T breast 50.4% | NCI/ADR-RES ovarian 45.9% | T-47D breast 27.4%
active: SR leukemia -31.2% | RPMI-8226 leukemia -12.9% | OVCAR-3 ovarian -13.4% | MDA-MB-435 melanoma -84.5% | SW-620 colon -80.1% | MCF7 breast -73.2% | HCT-116 colon -61.6% | HCC-2998 colon -52.8% | KM12 colon 8.21%

N#CC1=CC2CN(Cc3ccccc3)C1C1C(=O)N(c3ccccc3)C(=O)C21 (stereo not given)
inactive: SR leukemia 93.4% | OVCAR-8 ovarian 98.2% | OVCAR-5 ovarian 101% | OVCAR-4 ovarian 93.2% | SK-OV-3 ovarian 97% | IGROV1 ovarian 103% | OVCAR-3 ovarian 111% | HS 578T breast 101% | NCI/ADR-RES ovarian 91.6% | T-47D breast 99.5% | BT-549 breast 95% | MDA-MB-435 melanoma 105% | SW-620 colon 95.2% | MCF7 breast 97.1% | HCT-116 colon 101% | HCC-2998 colon 92.1% | KM12 colon 103%

CCN(CC)CCCC(C)Nc1c2ccc(Cl)cc2nc2ccc(OC)cc12 (stereo not given)
active: SR leukemia 0.997% | RPMI-8226 leukemia -6.19% | OVCAR-4 ovarian -7.7% | MDA-MB-435 melanoma -18.9% | SW-620 colon -19.1% | MCF7 breast -11.6%
inactive: OVCAR-8 ovarian 16.6% | SK-OV-3 ovarian 39.3% | OVCAR-3 ovarian 31% | HS 578T breast 57.4% | NCI/ADR-RES ovarian 31.9% | T-47D breast 14% | BT-549 breast 56.2% | HCT-116 colon 12.3% | HCC-2998 colon 15.3% | KM12 colon 22.1%

Cc1cc(=O)n2nnc3cc(C(F)(F)F)ccc3n12
inactive: SR leukemia 104% | RPMI-8226 leukemia 107% | OVCAR-8 ovarian 111% | OVCAR-5 ovarian 121% | OVCAR-4 ovarian 116% | OVCAR-3 ovarian 114% | HS 578T breast 117% | NCI/ADR-RES ovarian 110% | T-47D breast 116% | BT-549 breast 127% | MDA-MB-435 melanoma 99.4% | SW-620 colon 118% | MCF7 breast 120% | HCT-116 colon 103% | HCC-2998 colon 104% | KM12 colon 105%

COc1cc(-c2nc3ccccc3o2)cc(CN2CCCCC2)c1O
inactive: SR leukemia 31.7% | RPMI-8226 leukemia 45.1% | OVCAR-8 ovarian 71.1% | OVCAR-5 ovarian 110% | SK-OV-3 ovarian 118% | IGROV1 ovarian 82.1% | OVCAR-3 ovarian 59% | HS 578T breast 60.3% | NCI/ADR-RES ovarian 79.7% | T-47D breast 86.6% | BT-549 breast 67.2% | SW-620 colon 64.6% | MCF7 breast 50.8% | HCT-116 colon 57.2% | HCC-2998 colon 97.7% | KM12 colon 44.9%
active: MDA-MB-435 melanoma -79.9%

Nc1c(Br)cc(Br)c2c1[nH]c(=O)c1ccccc12
inactive: SR leukemia 81.1% | RPMI-8226 leukemia 96.2% | OVCAR-8 ovarian 37.2% | OVCAR-5 ovarian 72.8% | SK-OV-3 ovarian 16.1% | IGROV1 ovarian 58.4% | OVCAR-3 ovarian 68.7% | HS 578T breast 30.5% | NCI/ADR-RES ovarian 44.3% | T-47D breast 39.2% | BT-549 breast 76.8% | MDA-MB-435 melanoma 93.3% | SW-620 colon 73.4% | MCF7 breast 22.1% | HCT-116 colon 83.1% | HCC-2998 colon 87.5% | KM12 colon 101%
